SMILES strings stand for the structures.

The record followed here is PubChem BioAssay AID2088 (The Scripps Research Institute Molecular Screening Center, 2009).

This assay can be described thus: G2/M cell cycle arrest in HeLa, late-stage follow-up, mechanism study for Wee1 degradation inhibitor project, FACS (AID 2088). The following applies: HeLa Wee1-luciferase degradation, luminescence, G2/M arrest assay, compound-treated cells, stronger effect = higher value, concentration not given here.

On to `Cc1ccnc(NC(=O)CCCOc2cc(=O)n(C)c3ccccc23)c1`, for which the G2/M cells was determined as 30.5%.
